# Laboratory results reported in the supplement of paper PMC12350171.
# Structures can show the parent of a compound that is named as a salt. Unmarked numbers belong to inactive results.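 Rule for the calls: active = normalised median growth AUC below 0.1 of DMSO control; inactive = AUC 0.1 or higher.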
# System: P. vulgatus WT
# Assay: growth AUC normalised to DMSO control (median) (fraction of control); higher = less growth inhibition, active = hit call of the paper
# Conditions: 20 µM
# Summary of the method: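 Anaerobic growth was tracked hourly at OD578 for 24 h in 96-well plates of mGAM seeded at OD578 0.01 with each approved-drug library compound at 20 μM and 1% DMSO. Strains had first been passaged twice overnight without oxygen. Three biological replicates were run. The reported median is the area under the curve, calculated by the trapezoidal rule on curves truncated at entry into stationary phase and normalised to vehicle wells on the same plate.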
# 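Note: active when median AUC fell below 0.1.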
row,SMILES,growth AUC normalised to DMSO control
1,Cc1ccc(-c2cc(C(F)(F)F)nn2-c2ccc(S(N)(=O)=O)cc2)cc1 [Celecoxib],0.771
2,CCCN(CCC)C(=O)C(CCC(=O)O)NC(=O)c1ccccc1 (configuration not stated) [Proglumide],1.06
3,Clc1ccc(C(c2ccccc2Cl)C(Cl)Cl)cc1 (configuration not stated) [Mitotane],0.94
4,CCc1c(C)[nH]c2c1C(=O)C(CN1CCOCC1)CC2 (configuration not stated) [Molindone hydrochloride],1.05
5,OC(CCN1CCCCC1)(c1ccccc1)C1CC2C=CC1C2 (configuration not stated) [Biperiden hydrochloride],1.01
6,CC(COc1ccccc1)N(CCCl)Cc1ccccc1 (configuration not stated) [Phenoxybenzamine hydrochloride],1.03
7,Nc1ccc(/N=N/c2ccccc2)c(N)n1 [Phenazopyridine hydrochloride],1.03
8,N=C(N)NS(=O)(=O)c1ccc(N)cc1 [Sulfaguanidine],1.05
9,COc1ccc(/C=C/C(=O)Nc2ccccc2C(=O)O)cc1OC [Tranilast],1.02
10,C=C1/C(=C\C=C2/CCC[C@]3(C)[C@@H]([C@H](C)/C=C/[C@@H](O)C4CC4)CC[C@@H]23)C[C@@H](O)C[C@@H]1O [Calcipotriene],0.958
11,C[N+](C)(CCOc1ccccc1)Cc1ccccc1.O=C([O-])c1cc2ccccc2cc1O [Bephenium hydroxynaphthoate],0.991
12,COc1c(N2C[C@@H]3CCCN[C@@H]3C2)c(F)cc2c(=O)c(C(=O)O)cn(C3CC3)c12 [Moxifloxacin],0.0128 (active)
